According to PubChem BioAssay (NCI):
About 83,000 compounds went through this panel and 20% of them were active in at least one assay; those are over-represented in the sample as a whole.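 How to read the values: 0–100, growth inhibition (40 = 60% inhibited); 0, no net growth; -100 to 0, cell death (-40 = 40% of starting cells died; -100 = all dead).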 Unmarked numbers belong to inactive results. The source made the active and inactive calls. The calls were made as follows: active = growth percent below 10; inactive = the rest.

Legend:
Assay in all cases: NCI-60 one-dose screen, 48 h (100 = growth as untreated, 0 = no growth, -100 = all killed)
Conditions in all cases: 10 µM
NCI-H23 lung = test system: NCI-H23 lung
NCI-H322M lung = test system: NCI-H322M lung
HOP-62 NSCLC = test system: HOP-62 NSCLC
NCI-H460 lung = test system: NCI-H460 lung
HOP-92 NSCLC = test system: HOP-92 NSCLC
NCI-H522 lung = test system: NCI-H522 lung
A549/ATCC NSCLC = test system: A549/ATCC NSCLC
786-0 renal = test system: 786-0 renal
COLO 205 colon = test system: COLO 205 colon
NCI-H226 lung = test system: NCI-H226 lung

SMILES | growth (NCI-H23 lung) | growth (NCI-H322M lung) | growth (HOP-62 NSCLC) | growth (NCI-H460 lung) | growth (HOP-92 NSCLC) | growth (NCI-H522 lung) | growth (A549/ATCC NSCLC) | growth (786-0 renal) | growth (COLO 205 colon) | growth (NCI-H226 lung)
CCCCCCCCCCC1CO1 (configuration not stated) | 106% | 109% | 95.1% | 105% | 89.7% | 102% | 99.5% | 101% | 105% | 
NC(=S)N/N=C/c1ccc(N)cc1 | 89.5% | 99.4% | 97% | 106% | 89.1% | 92.3% | 76% | 99.9% | 110% | 
O=S(=O)(Cc1ccccc1)c1ccccc1 | 105% | 118% | 104% | 112% | 105% | 104% | 98.6% | 101% | 112% | 
COc1cccc(/C=N/NC(=S)NC2CC3CCC2C3)c1O (configuration not stated) | 71% | 62.2% | 39.6% | 3.68% (active) | 55.5% | 64.7% | 43.9% | 86.3% | 105% | 
COc1ccc(-c2cc3c(nn2)-c2ccccc2C3=O)cc1 | 68.5% | 65.6% | -14.4% (active) | 15.1% | 98.3% | 26.4% | 2.29% (active) | 25.8% | 42.3% | 
CCCC(C)OCC(=O)O (configuration not stated) | 109% | 96.8% | 111% |  | 76.6% | 101% | 93.9% | 107% | 108% | 
COC(=O)c1ccc(C(C)C)cc1 | 100% | 95.8% | 87.8% | 114% | 82.7% | 79.3% | 90.5% | 100% | 98% | 
COc1cc2nn(-c3ccccc3N)nc2cc1OC | 94.3% | 97.1% | 103% | 102% | 85.8% | 100% | 95.1% | 95.7% | 119% | 
Cc1ccc(S(=O)(=O)O)c(C)c1 | 105% | 96.7% | 94.5% | 103% | 92.4% | 90.2% | 104% | 103% | 104% | 
O=[N+]([O-])c1cccc(N=Nc2ccc(O)cc2O)c1 | 74.3% | 95.9% | 103% | 91.6% | 47.4% | -11.1% (active) | 93.6% | 74% | 92.2% | 
O=[N+]([O-])c1ccc(S(=O)(=O)NN=C2CCCCC2)cc1 | 104% | 108% | 99.5% | 121% | 96.7% |  | 93.9% | 103% | 102% | 
O=C(O)CCCC(=O)O | 95.3% | 98.9% | 97.7% | 101% | 72.6% | 99.7% | 97.9% | 106% | 97.1% | 
CCn1c(=O)n(C)c2c(=O)n(C)c(=O)n(C)c21 | 98.9% | 105% | 97.2% | 112% | 102% | 96.1% | 101% | 109% | 101% | 
COCCOC(=O)c1ccc(C(C)C)cc1 | 102% | 98.2% | 80.3% | 108% | 81.8% | 79.7% | 79.5% | 93.8% | 104% | 
O=P(O)(O)OCC(O)CO (configuration not stated) | 107% | 107% | 104% | 109% | 96.1% | 109% | 97.3% | 101% | 110% | 
CCNc1nc2c(cnn2C)c(=O)[nH]1 | 99.7% | 95.5% | 101% | 108% | 99.8% | 98.4% | 109% | 101% | 96.5% | 
O=[N+]([O-])c1ccc(N=Nc2ccc(O)c3ccccc23)cc1 | 6.51% (active) | 79.3% | 75.2% | 30.9% | 10.8% | -14.2% (active) | 71.1% |  | 88.5% | 

SMILES | growth (NCI-H23 lung) | growth (NCI-H322M lung) | growth (HOP-62 NSCLC) | growth (NCI-H460 lung) | growth (HOP-92 NSCLC) | growth (NCI-H522 lung) | growth (A549/ATCC NSCLC) | growth (786-0 renal) | growth (COLO 205 colon) | growth (NCI-H226 lung)
Cn1cnc2nc(Cl)nc(Cl)c21 | 40.6% | 34.1% | 8.69% (active) | -9.25% (active) | 31.3% |  | 17.2% | 4.6% (active) | -29.3% (active) | 
CC1CCCCN1C(=S)Nc1ccc(S(=O)(=O)N2CCCCC2)cc1 (configuration not stated) | 104% | 118% |  | 97.1% | 63.1% | 73% | 101% | 92.6% |  | 
CC1C(=O)c2ccccc2CC1C(=O)O (configuration not stated) | 96.8% | 99.5% | 105% | 122% | 101% |  | 93.8% | 110% | 105% | 
O=C(O)COCC(=O)O | 105% | 97.6% | 103% | 107% | 72.4% | 94.3% | 91.6% | 110% | 108% | 
OCC(O)C(O)C(O)C(O)/C=N/O (configuration not stated) | 101% | 103% | 83.5% | 99.8% | 74.8% | 94.9% | 60.9% | 96.8% | 112% | 
NCCCN | 112% | 108% | 99.4% |  | 103% | 105% | 105% | 104% | 122% | 
CC(=O)OCCO | 108% | 102% | 109% |  |  | 111% | 99.2% | 101% | 107% | 
COc1cc2c3cc1Oc1c(OC)c(OC)cc4c1C(Cc1ccc(O)c(c1)Oc1ccc(cc1)CC3N(C)CC2)N(C)CC4 (configuration not stated) | 10.8% | 44.6% | 4.33% (active) | 2.92% (active) | -17.1% (active) | -34.4% (active) | -33% (active) | 32.3% | -97.3% (active) | 
O=c1[nH][nH]c(=O)c2cc([N+](=O)[O-])ccc12 | 101% | 123% | 102% | 111% | 107% | 90.6% | 108% | 106% | 99.6% | 
CCCCCCCCO | 97.5% | 108% | 99.6% | 103% | 107% | 107% | 100% | 102% | 114% | 
CCOc1ccc(Br)cc1/C=N\N=C\c1cc(Br)ccc1OCC |  | 111% | 108% | 103% | 92.2% | 104% | 104% | 105% | 119% | 97.6%
C/C(=N/NC(N)=O)c1ccco1 | 97.1% | 107% | 85.7% | 107% | 89.8% | 90.5% | 83.7% | 99.9% | 105% | 
O=[N+]([O-])c1ccccc1N=Nc1ccc(O)cc1O | 103% | 107% | 106% | 115% | 112% |  | 106% | 108% | 102% | 
CC(=Nc1ccccc1)C1=C(O)C(Cc2cccc(F)c2)NC1=O (configuration not stated) | 17.1% | 31.8% | 28.9% | 6.19% (active) | 41.2% | -34.5% (active) | 14.3% | 15.3% | -55.5% (active) | 
CNc1nc(NC)c2cn[nH]c2n1 | 104% | 116% | 104% | 109% | 84.9% |  |  | 101% | 95.6% | 
CC(=O)c1ccc(N=C(C#N)C2=C(O)c3ccccc3C2=O)cc1 | 104% | 100% | 100% | 101% |  | 78.6% |  | 103% | 111% | 
